Out of some 38,000 compounds screened, about 1,200 (3.2%) showed an effect of 50% or more. The median lay at about -58%. Many of the other results were omitted from the sample, so strong results are more common in it than they were.
Each molecule was assayed on Plasmodium falciparum (assay: Calibr Malaria Delayed Death Assay SOP). Settings: concentration 4.99e-06 (unit not given; other assays of the set use mol/L).
Assay type: functional, organism-based
Design: scale not given: in the data most compounds retested in dose-response had high values

Structure (SMILES)	Percent Effect [%]
CN(C)[C@@H]1CCN(S(=O)(=O)C2CC2)[C@H]1Cc1ccccc1.O=C(O)C(F)(F)F	63.58
CN(CC1CC1)C(=O)CN(Cc1cccc(O)c1)C1CCC(O)CC1 (stereo not given)	-102.5
CNc1cc(-c2cccc(CN)c2)c2cc[nH]c2n1	-44.1
O=S(=O)(Cc1ccccc1)NCc1ccco1	-115.6
NC(=O)c1ccc(CN2CCC(N3CCCCC3)CC2)cc1	-16.53
Clc1cc(CN2CCCC(Cn3cncn3)C2)c2ncccc2c1 (stereo not given)	36.9
Cc1cc(C2CCCN2CCC(=O)N2CCc3sccc3C2)no1 (stereo not given)	-5.731
Cn1nccc1C(=O)N1CCCC2(CCN(c3ccsc3)C2=O)C1 (stereo not given)	-40.86
COc1ccc(F)cc1C(C)NC(=O)Cn1ccc(=O)n(C)c1=O (stereo not given)	-164.7
CN1CCN(C[C@H]2OC[C@@H]3CCN(Cc4ccsc4)C[C@@H]32)CC1	77.67
COc1ccc2[nH]cc(-c3ccnc(NC4CCCC4)n3)c2c1	56.79
Cn1nc(CN2CCCN(C3CCCC3)CC2)c2c(Cl)cccc21	68.46
COCCCNc1nc(CNC(C)=O)cc(-c2ccco2)n1	-87.48
CSCc1cc(F)ccc1CNCc1cccnc1	1.167
Cc1cc2cc(CNC3CCN(CC(=O)N(C)C)CC3)oc2cc1C	-160
CCc1nnnn1Cc1csc(N(C)C(C)=O)n1	-54.02
CS(=O)(=O)CCCNC(=O)NC1CC(c2cccc(Cl)c2)C1 (stereo not given)	-17.33
COCCNC(=O)C1CN(C(N)=O)Cc2ccnn2C1 (stereo not given)	-83.21
Fc1cccc(-n2cc(CN3CCCCC3CCn3ccnc3)cn2)c1 (stereo not given)	67.59
CN(Cc1cc2cc(F)ccc2[nH]1)c1cc(C2CCCNC2)ncn1 (stereo not given)	83.71
CCn1cnnc1CNC(=O)NC(C)c1ccc(Cl)s1 (stereo not given)	-29.19
Cc1cc(CN2CCN(C(=O)C(C(C)C)n3cncn3)CC2)no1 (stereo not given)	-20.49
O=C(O)C(F)(F)F.O=C(c1cocn1)N1C[C@H]2CCC[C@@]2(COc2ccccn2)C1	50.75

Structure (SMILES)	Percent Effect [%]
Nc1cc(-c2ccc(C(=O)O)cc2O)c2cc[nH]c2n1	-36.07
O=S(=O)(NCCCN1CC=CC1)c1cncc(Cl)c1	-214.3
CN1CCN(Cc2ccc(F)cc2)Cc2cccnc21	-11.04
CCn1ncnc1CN1CCc2[nH]cnc2C1Cc1ccccc1 (stereo not given)	-69.64
CC(C)C(=O)NCCC(=O)N1CCN(c2ccccn2)CC1	-182.3
Fc1ccc(OCCCNC2=NCCCN2)cc1.I	2.763
COc1cc(Cl)c(CN2CCC(C(N)=O)C2)cc1Cl (stereo not given)	3.59
CCS(=O)(=O)N1CC(c2nc(-c3ccsc3)no2)C1	-143.6
O=C(O)C(F)(F)F.O=C(O)C(F)(F)F.c1coc(CN2C[C@@H]3OCCN(CC4CCCO4)[C@@H]3C2)c1 (stereo not given in full)	-57.01
NCC1(c2cccc(C(F)(F)F)c2)CCCCC1	-1.273
CC(C)n1c(=O)c2ccccc2n(CCCN(C)C)c1=O.Cl	57.86
CCc1ccc(C(=O)N2CCN(CC(O)CC)CC2)o1 (stereo not given)	-8.781
COCCn1ccc2c(C(=O)Nc3nc4c(s3)CCC4)cccc21	-233.3
O=C(O)C(F)(F)F.c1ccc(CN2CCC3(CC2)CC(Nc2nccs2)CO3)nc1 (stereo not given)	73.68
Cn1c(-c2cc3n(n2)CCCN(CC(=O)O)C3)nc2ccccc21	-285
CC1CCN(CCCNS(=O)(=O)Cc2ccccc2F)CC1	25.53
CN1CCCC(CNC(=O)CN(C)S(=O)(=O)c2cccnc2)C1 (stereo not given)	-82.06
CCn1nc(C)c2ccn(CC(=O)NCC3CCCO3)c(=O)c21 (stereo not given)	-59.75
CC(c1cccc(O)c1)N(C)S(N)(=O)=O (stereo not given)	-84.23
CCSCc1cccc(NCc2cccnc2)c1	-120.6
Cn1cnnc1CNC(=O)C1CCCN(Cc2cccc(F)c2)C1 (stereo not given)	-147.7
Cc1n[nH]c(C)c1-c1cc(-c2ccc[nH]2)nc(N)c1C#N	-191.7
Cn1nc(CN2CCCC2)c2c1CN(CC1CC1)CC2.O=C(O)C(F)(F)F.O=C(O)C(F)(F)F	-21.27

Structure (SMILES)	Percent Effect [%]
COc1ccc(-c2nc3c([nH]2)CCCNC3=O)cc1OC	-190.2
CN(Cc1ccco1)[C@@H]1CN(Cc2cccnc2)C[C@@H]2CCCO[C@@H]21.O=C(O)C(F)(F)F.O=C(O)C(F)(F)F.O=C(O)C(F)(F)F	27.09
Cc1cnc2c(c1NCc1cccs1)c(=O)n(C)c(=O)n2C	3.342
OCCN1CCc2[nH]nc(C(c3ccccc3)c3ccccc3)c2C1	59.95
COc1ncccc1C(=O)N1CC[C@H]2C[C@H](c3noc(C)n3)O[C@@H]2C1	-68.36
CCc1ccccc1OCCN(C)C(=O)CCN1CCCCO1	2.137
O=S(=O)(C1CC1)N1CCC2(COCc3cnc(NCC4CC4)nc32)C1 (stereo not given)	-35.4
C=C(C)CNCC1(O)CCCN(Cc2ccc(F)c(F)c2)C1=O (stereo not given)	-91.62
CCc1nnc(CN2CCCCC2Cn2cncn2)o1 (stereo not given)	-69.23
CC(C)(C)OCC1CN(CC2CC2)S(=O)(=O)c2cnccc2O1 (stereo not given)	-18.82
Cc1nc(CN2CCc3cnc(C(C)C)nc3C2)oc1C	-83.71
O=C(O)C(F)(F)F.O=C(O)C(F)(F)F.O=C(c1c[nH]cn1)N1CCC(F)(F)C2(CCN(c3ccccn3)C2)C1 (stereo not given)	-115.9
O=C(NC1CCNCC1)C1(N2CCCCC2)Cc2ccccc2C1	62.66
O=C(NCCC(O)c1ccoc1)Nc1cccs1 (stereo not given)	-113.5
CNC(=O)[C@@H]1C[C@@H]2CCN(Cc3ccoc3)C[C@H]2O1	-25.74
CN(Cc1ccc(C#N)cc1)CC1CCS(=O)(=O)C1 (stereo not given)	-39.39
CCO[C@H]1CC[C@H]2[C@H]1OCCN2C(=O)CC1=CCCCC1	-84.2
CCS(=O)(=O)N1CCC2(CCN(Cc3nccs3)CC2)CC1.O=C(O)C(F)(F)F	-47.71
O=C(Nc1ccccc1)N1C[C@H]2C[C@H](C(=O)N3CCOCC3)[C@@H](C1)O2	-95.7
CC(C)OCCN1CCN(c2ccc(Cl)cn2)CC1	-78.08
Cc1cc(C(=O)NCc2cccnc2N2CCc3ccccc3C2)[nH]n1	-34.77
Clc1cccc(N2CCC(NCc3ncc[nH]3)C2)c1 (stereo not given)	65.12
Cc1cc(C2CCCN2CC(=O)N(CCC#N)c2ccccc2F)on1 (stereo not given)	-128.3

Structure (SMILES)	Percent Effect [%]
CCn1nc(C)c2nc(C)nc(NC3CCCC3)c21	-48.65
Cc1cnn(C2CN(CCOc3ccccc3C#N)C2)c1	-94.34
O=C(Nc1nccs1)c1csc(NC2CCCC2)n1	-183.6
CCN1C[C@H]2[C@@H](C1)N(S(=O)(=O)c1ccccc1F)CC[C@H]2OC.O=C(O)C(F)(F)F	45.85
CCC1(CNC(=O)NC(c2nnc3n2CCC3)C(C)C)CCC1 (stereo not given)	-142
Cc1cnc(CN2CCN(c3ccnc(-c4ccccc4)n3)CC2)cn1	-117.9
CN(Cc1ccon1)c1nc(-c2ccccn2)nc2c1CCNCC2	75.26
Cc1c[nH]c(CN2CCCCC2CCn2ccnc2C)c(C)c1=O (stereo not given)	-167.9
Cc1cccc(-n2c(C)cc(=O)[nH]c2=O)c1C	-21.52
CCC1=N[C@@]2(CC[C@@H]3CN(Cc4ccccc4F)C[C@@H]32)C(=O)N1CC.O=C(O)C(F)(F)F	37.33
CCOc1ccc2ccccc2c1CNCC1CCS(=O)(=O)C1.Cl (stereo not given)	73.94
Cc1cc(CN2CCC(CNS(=O)(=O)c3c(C)noc3C)CC2)c(C)o1	26.64
CN1CC[C@H](N(C)Cc2ccccc2)C[C@H](O)C1	2.065
O=C(O)C(F)(F)F.O=C(O)C(F)(F)F.O=C(O)C(F)(F)F.c1cnc(N2CCN(C3CCC[C@@H]4CN(CC5CC5)C[C@H]34)CC2)nc1 (stereo not given in full)	48.04
O=C(C[C@@H]1COC[C@H]2CN(Cc3cccnc3)C[C@@H]12)N1CCOCC1.O=C(O)C(F)(F)F.O=C(O)C(F)(F)F	-46.72
CCN1CCN(S(=O)(=O)c2cc(Cl)c(Cl)cc2C)CC1	69.76
O=C(O)C(F)(F)F.O=C(c1ccccn1)N1C[C@H]2CCC[C@@]2(COCC2CCOCC2)C1	-43.42
CCNC(=O)CN1CCC(OCC2CCCO2)CC1 (stereo not given)	-42.16
O=C(O)C(F)(F)F.c1cnc(NC2COC3(CCN(Cc4cccs4)CC3)C2)nc1 (stereo not given)	-52.55
CCOC(=O)CNC(=O)N1CCc2onc(-c3ccc(Cl)cc3)c2C1	-35.73
O=C(COCCc1ccccc1)N1CCCC(n2cncn2)C1 (stereo not given)	-37.64

Reference: ChEMBL document CHEMBL3988442, “University of Dundee, Small-Polar-MMV Screening Library” (2021)
